Rows were chosen to be rich in hits. Some 21% of all compounds tested hit in one or more screens of this group.
Shiga toxin inh: A qHTS for Small Molecule Inhibitors of Shiga Toxin; Vero cells, Shiga toxin protein synthesis inhibition reporter; inhibition, % at 38.7 µM; 290,000 tested, 9.2% active; in the data active = inhibition mostly above about 28%, no sharp cut-off; inactive = mostly below about 43%; also: 0% is about no effect
Pf growth 96h: Primary qHTS for delayed death inhibitors of the malarial parasite plastid, 96 hour incubation. P. falciparum luciferase reporter growth, 96 h. Potency, µM (top dose mostly 28.7 µM), inactives show at the highest dose activity change, negative = inhibition, actives largely listed as inhibitors. 320,000 tested, 6.9% active. AID 504834, 2011; also: potency is read from the fitted curve at half-maximal effect; % is scaled to controls: 0 for no effect and ±100 for the full control effect
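Two-generation exposure (96 h) targets delayed-death phenotype. Reporter parasites carrying integrated firefly luciferase, in red cells at 2% hematocrit and 0.05% parasitemia final, kept at 37 C, 5% CO2; luminescence loss indicates inhibition.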
Pf growth 48h: Primary qHTS for delayed death inhibitors of the malarial parasite plastid, 48 hour incubation; P. falciparum luciferase growth in erythrocytes, 48 h; Potency, µM (titrated, usually from 28.7 µM), for inactives: at the highest dose activity change, negative = inhibition, usual class: inhibitors; 310,000 tested, 5.9% active; also: potency is read from the fitted curve at half-maximal effect; % is scaled to controls: 0 for no effect and ±100 for the full control effect
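Luminescence readout; reporter = integrated firefly luciferase in P. falciparum. RBC culture at 2% hematocrit, 0.1% parasitemia final, 37 C/5% CO2; decreased signal taken as growth inhibition.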
NS1 inh: qHTS Assay for Inhibitors of Influenza NS1 Protein Function; Potency, µM (top dose mostly 46.1 µM), for the others: at the highest dose activity, positive = more growth; AID 2326, 2010; 270,000 tested, 0.4% active; calls by dose curve; also: potency is read from the fitted curve at half-maximal effect; actives are rising curves; nearly all actives have a fitted effect of over 50% in size
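A cell-based growth assay was used: compounds that relieve NS1-induced slow growth of budding yeast raise OD600. Assay medium was yeast nitrogen base with ammonium sulphate and -URA supplement, pH 6.0, with 2% galactose.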
CHX counter: Cycloheximide Counterscreen for Small Molecule Inhibitors of Shiga Toxin. cell reporter, cycloheximide protein synthesis inhibition counterscreen. max response, %. 300,000 tested, 12% active. AID 2314, 2010; in the data active = max response mostly above about 13%, no sharp cut-off; inactive = mostly below about 14%; also: read at 38.3 µM for the half of the compounds with a filed dose; 0% is about no effect
Numbers without * were called inactive; ? = inconclusive; . = not tested or not shown. Unless noted, calls follow the shape of the dose curve; as a rule, active = well fitted inhibition curve with a large enough effect; inconclusive = small, poorly fitted or top-dose-only effect, or another doubt; inactive = no such curve, though single readings can be large or run the other way.

SMILES	Shiga toxin inh	Pf growth 96h	Pf growth 48h	NS1 inh	CHX counter
Cc1ccc(NC(=O)CN(C)C(=O)COC(=O)COc2ccc(C#N)cc2)cc1	.	12%	2%	.	.
Cc1cc(C)nc(SCC(=O)N/N=C/c2cccn2-c2cccc(C(F)(F)F)c2)n1	43	13µM*	9.3µM*	18%	-7
COc1ccc(CCNC(=O)c2cn(C)c3ccc(S(=O)(=O)N4CCOCC4)cc3c2=O)cc1OC	3	11%	13µM*	14%	5
CNS(=O)(=O)c1cc(OC)c(OC)cc1CC(=O)OC	10	2%	-9%	11%	-3
CCNc1nc(Oc2ccc(=O)n(-c3ccccc3)n2)nc(N(C)C)n1	-11	2.6µM*	-14%	8%	-5
C/C(=N\NC(=O)c1ccc(Cl)cc1)c1ccc(Br)s1	90*	2.6µM*	7.4µM*	-19%	29*
CCCCN(C)CCCNC(=O)c1cn(C)c2ccc(S(=O)(=O)N(C)C3CCCCC3)cc2c1=O	-1	5%	?	2%	-2
O=C(NCCCCc1ccccc1)c1ccc(Br)o1	15	-21%	-22%	-39%	18*
Cc1cc(=O)[nH]c(SCC(=O)NN(c2ccccc2)c2ccccc2)n1	-10	?	?	0%	1
CCOc1ccc(-c2nc(-c3ccccc3)no2)cc1OCC	70*	?	.	3%	29*
CC1CCN(S(=O)(=O)c2ccc(NC(=O)c3ccco3)cc2)CC1	-4	10%	3.7µM*	-13%	-4
O=[N+]([O-])c1ccc(NCCOc2ccccc2Cl)nc1	44*	?	6%	8%	29*
C=CCSc1nc2ccccc2c(=O)[nH]1	-9	-16%	.	-41%	-1
CSc1nc2sc(-c3ccccc3)cc2c(=O)n1N	48	354%	99%	0%	22*
COc1ccc(N2CCN(C(=O)c3oc4ccccc4c3NC(=O)CCc3cc(OC)no3)CC2)cc1	-6	?	?	?	-2
Cc1ccc(NC(=O)CCCC(=O)OC(C)C(=O)c2ccccc2)cc1 (stereo unspecified)	-3	0%	14%	-34%	-3
O=C(c1cc(C2CC2)on1)N1CCCC(N2CCN(c3cccc(C(F)(F)F)c3)CC2)C1 (stereo unspecified)	-2	0%	12µM*	-22%	-4
CS(=O)(=O)/C(C#N)=C\c1cnc(S(=O)(=O)c2ccccc2)s1	36	-8%	30%	-40%	31*
CC1CCC2=NN(C(=O)c3ccco3)C(O)(C(F)(F)F)C2C1 (stereo unspecified)	-12	26%	-8%	2%	5
O=C(O)c1ccc2c(c1)C(=O)/C(=C/c1ccccc1)C2=O	-5	-27%	-14%	18%	-3
COCCNC(=S)N1CCN(c2nc(-c3ccccc3)cs2)CC1	-3	12µM*	3%	7%	-4
COc1cc(/C=C/c2nc3ccccc3c(=O)[nH]2)ccc1OC(F)F	47	101%	.	-1%	29*
Cc1cccc(/C=C(\C#N)C(=O)Nc2ccccn2)c1	-5	-1%	13%	-3%	0
Nc1n[nH]c(CO)n1	-14	38%	-1%	7%	-2
COC(=O)c1cc(=O)nc2sc(-c3ccccc3)nn12	-10	0%	51%	7%	-3
O=C(NCc1ccccc1)NC(=O)c1ccccc1F	33*	?	60%	-7%	28*
CCOc1ccc(CNC(=O)NS(=O)(=O)c2ccc(OC)cc2)cc1	-13	2.9µM*	15%	-7%	-3
Cc1cc(C)c2nc(C)cc(N/N=C/c3ccc(O)cc3)c2c1	-10	-2%	0.13µM*	-15%	-12
COc1ccc(CNC(=O)Cn2ncn3c(cc4ccccc43)c2=O)cc1	-11	14%	3%	3%	-2

Screening results (PubChem BioAssay)
